{
  "source": "PubChem BioAssay (NCI)",
  "note": "About 79,000 compounds went through this panel and 15% of them were active in at least one assay; those are over-represented in the sample as a whole. Calls of active or inactive are those of the source. Cut-off read from the data, not from the text of the source: active = growth inhibition above about 70%; inactive = the rest.",
  "data": [
    {"test": "NCI Yeast Anticancer Drug Screen. Data for the mlh1 strain (AID 171);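 note: 0% = growth of vehicle-treated control cultures of the same strain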", "settings": "S. cerevisiae mlh1 strain growth inhibition; at 3.7 µM; hits give high values", "how_it_was_run": "(§1)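 Growth of the mutant yeast strain after compound exposure, expressed as inhibition relative to vehicle-only controls.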", "values": [
      {"smiles": "CCCCCCOC(=O)NCCOC(=O)Nc1ccccc1", "growth inhibition": "-1% (inactive)"},
      {"smiles": "C[C](C)(C)[Ge]([O][Ge]([c]1ccccc1)[c]1ccccc1)([O][Ge]([c]1ccccc1)[c]1ccccc1)[C](C)(C)C", "growth inhibition": "9% (inactive)"},
      {"smiles": "CCc1c(Cl)c(C)cc(O)c1Cl", "growth inhibition": "-7% (inactive)"},
      {"smiles": "Cc1nc(Nc2ccccc2[N+](=O)[O-])sc1C(=O)CC(=O)C(=O)Nc1c(C(C)C)cccc1C(C)C", "growth inhibition": "3% (inactive)"},
      {"smiles": "CCCCCCC(O)CNCc1ccnc2ccc(OC)cc12", "note": "(stereo not drawn)", "growth inhibition": "9% (inactive)"},
      {"smiles": "Cc1c2cccc(Sc3ccccc3)c2c2c3c(cccc13)[S+](c1ccccc1)C2", "note": "(stereo not drawn)", "growth inhibition": "22% (inactive)"},
      {"smiles": "C=C1CCC(O)C/C1=C/C=C1\\CCCC2(C)C1CCC2C(C)CCCC(C)C", "note": "(stereo not drawn)", "growth inhibition": "-26% (inactive)"},
      {"smiles": "NC1=NNC2(C(N)=N1)c1ccccc1-c1ccccc12", "growth inhibition": "-2% (inactive)"},
      {"smiles": "COc1cc2cc3c4cc(OC)c(OC)cc4cc[n+]3c(C)c2cc1OC", "growth inhibition": "-28% (inactive)"},
      {"smiles": "COC(=O)NC1C(C)OC(OC2C/C=C(/C)C3C=CC4C(OC5CC(OC6CC(O)C(OC7CC(O)C(OC)C(C)O7)C(C)O6)C(O)C(C)O5)C(C)CC(C)C4C3(C)/C(O)=C3\\C(=O)OC4(CC(C)C(CO)=CC4/C=C\\2C)C3=O)CC1(C)[N+](=O)[O-]", "note": "(stereo not drawn)", "growth inhibition": "5% (inactive)"},
      {"smiles": "O=C1CSC(c2cccc(Cl)c2)N1c1ccc(-c2ccc(-n3c(-c4ccccc4)nc4ccccc4c3=O)cc2)cc1", "note": "(stereo not drawn)", "growth inhibition": "5% (inactive)"},
      {"smiles": "CCOC(=O)C(C(=O)OCC)=P(c1ccccc1)(c1ccccc1)c1ccccc1", "growth inhibition": "-2% (inactive)"},
      {"smiles": "COc1ccc(N=CN(C)C)c(C)c1", "growth inhibition": "-3% (inactive)"},
      {"smiles": "Cc1cc(S(=O)(=O)Nc2nnc3cnc4ccccc4n23)c(S)cc1Cl", "growth inhibition": "-4% (inactive)"},
      {"smiles": "O=C(Oc1ccc2c(c1)CN(Cc1ccccc1)CO2)c1ccccc1", "growth inhibition": "3% (inactive)"},
      {"smiles": "CN(C)[C@@H]1C(=O)C(C(N)=O)=C(O)[C@@]2(O)C(=O)C3=C(O)c4c(O)cccc4C[C@H]3C[C@@H]12", "growth inhibition": "-11% (inactive)"},
      {"smiles": "Cc1nc2c(Br)cc(Br)cc2c(=O)n1-c1ccccc1NC1OCC(O)C(O)C1O", "note": "(stereo not drawn)", "growth inhibition": "4% (inactive)"},
      {"smiles": "Cc1cc(N(CCOS(C)(=O)=O)CCOS(C)(=O)=O)ccc1C=Nc1ccc(-c2nc(Cc3ccccc3)sc2C)cc1", "growth inhibition": "-15% (inactive)"}
    ]},
    {"test": "NCI Yeast Anticancer Drug Screen. Data for the mlh1 strain (AID 171);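 note: 0% = growth of vehicle-treated control cultures of the same strain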", "settings": "S. cerevisiae mlh1 strain growth inhibition; at 11.0 µM; hits give high values", "how_it_was_run": "as §1", "values": [
      {"smiles": "O=C1/C(=C/c2ccccc2)CCCC1CN1CCCCC1", "note": "(stereo not drawn)", "growth inhibition": "26% (inactive)"},
      {"smiles": "C#CCN(Cc1ccc2nc(N)[nH]c(=O)c2c1)c1ccc(C(=O)NC(CCC(=O)O)C(=O)O)cc1", "note": "(stereo not drawn)", "growth inhibition": "19% (inactive)"},
      {"smiles": "CCOC1(c2cccc([N+](=O)[O-])c2)c2ccccc2Oc2ccccc21", "growth inhibition": "1% (inactive)"},
      {"smiles": "O=C(O)CNC(=S)Nc1ccccc1", "growth inhibition": "-30% (inactive)"},
      {"smiles": "N/C(=N/N=C/c1cc(Br)cc(Br)c1O)NO", "growth inhibition": "58% (inactive)"},
      {"smiles": "C[Si](C)(C)/C=C/CCNC(C#N)c1ccccc1", "note": "(stereo not drawn)", "growth inhibition": "49% (inactive)"},
      {"smiles": "CCCCCCCCCCCCCCCCOP(=O)(O)OCC(N)C(=O)O", "note": "(stereo not drawn)", "growth inhibition": "53% (inactive)"},
      {"smiles": "CC1=C(C(=O)NCc2ccccc2)C(c2ccccc2)C(C(=O)NCc2ccccc2)=C(C)N1", "growth inhibition": "-3% (inactive)"},
      {"smiles": "O=[N+]([O-])c1cc(S(=O)(=O)Nc2ccccc2)ccc1Nc1ccccc1", "growth inhibition": "90% (active)"},
      {"smiles": "CCOC(=O)C(Br)C(Br)c1ccccc1Cl", "note": "(stereo not drawn)", "growth inhibition": "92% (active)"},
      {"smiles": "CCOC(=O)C1=C(C)NC(C)=C(C(=O)OCCNC(=O)c2ccc(N=[N+]=[N-])cc2)C1c1ccccc1C(F)(F)F", "note": "(stereo not drawn)", "growth inhibition": "-1% (inactive)"},
      {"smiles": "Cc1cc(C)c(NC(=S)NC(=O)c2ccccc2)cc1C", "growth inhibition": "-7% (inactive)"},
      {"smiles": "CNCCCNc1c2ccccc2nc2cccc([N+](=O)[O-])c12", "growth inhibition": "72% (active)"},
      {"smiles": "COc1c(O)c(C=O)c(Br)c(C=O)c1O", "growth inhibition": "9% (inactive)"},
      {"smiles": "Cc1c(C)c(C)c(CSC(=N)N)c(C)c1C", "growth inhibition": "-17% (inactive)"},
      {"smiles": "CNC(=O)OCc1c(COC(=O)NC)c(-c2ccc(Cl)cc2)n2c1CCC2", "growth inhibition": "-67% (inactive)"},
      {"smiles": "CC(=O)OC1CC2C(C)(C)C(=O)C=C[C@]2(C)C2CCC3(C)C(=CCC3[C@H](CO)C[C@H](O)C(=O)C(C)(C)O)[C@]12C", "note": "(stereo partly drawn)", "growth inhibition": "39% (inactive)"},
      {"smiles": "CCCCCCOC(=O)NCCOC(=O)Nc1ccccc1", "growth inhibition": "2% (inactive)"},
      {"smiles": "C[C](C)(C)[Ge]([O][Ge]([c]1ccccc1)[c]1ccccc1)([O][Ge]([c]1ccccc1)[c]1ccccc1)[C](C)(C)C", "growth inhibition": "49% (inactive)"},
      {"smiles": "CCc1c(Cl)c(C)cc(O)c1Cl", "growth inhibition": "12% (inactive)"},
      {"smiles": "Cc1nc(Nc2ccccc2[N+](=O)[O-])sc1C(=O)CC(=O)C(=O)Nc1c(C(C)C)cccc1C(C)C", "growth inhibition": "5% (inactive)"},
      {"smiles": "CCCCCCC(O)CNCc1ccnc2ccc(OC)cc12", "note": "(stereo not drawn)", "growth inhibition": "15% (inactive)"},
      {"smiles": "Cc1c2cccc(Sc3ccccc3)c2c2c3c(cccc13)[S+](c1ccccc1)C2", "note": "(stereo not drawn)", "growth inhibition": "98% (active)"},
      {"smiles": "C=C1CCC(O)C/C1=C/C=C1\\CCCC2(C)C1CCC2C(C)CCCC(C)C", "note": "(stereo not drawn)", "growth inhibition": "-26% (inactive)"},
      {"smiles": "NC1=NNC2(C(N)=N1)c1ccccc1-c1ccccc12", "growth inhibition": "3% (inactive)"},
      {"smiles": "COc1cc2cc3c4cc(OC)c(OC)cc4cc[n+]3c(C)c2cc1OC", "growth inhibition": "-35% (inactive)"},
      {"smiles": "COC(=O)NC1C(C)OC(OC2C/C=C(/C)C3C=CC4C(OC5CC(OC6CC(O)C(OC7CC(O)C(OC)C(C)O7)C(C)O6)C(O)C(C)O5)C(C)CC(C)C4C3(C)/C(O)=C3\\C(=O)OC4(CC(C)C(CO)=CC4/C=C\\2C)C3=O)CC1(C)[N+](=O)[O-]", "note": "(stereo not drawn)", "growth inhibition": "3% (inactive)"},
      {"smiles": "O=C1CSC(c2cccc(Cl)c2)N1c1ccc(-c2ccc(-n3c(-c4ccccc4)nc4ccccc4c3=O)cc2)cc1", "note": "(stereo not drawn)", "growth inhibition": "7% (inactive)"},
      {"smiles": "CCOC(=O)C(C(=O)OCC)=P(c1ccccc1)(c1ccccc1)c1ccccc1", "growth inhibition": "0% (inactive)"},
      {"smiles": "COc1ccc(N=CN(C)C)c(C)c1", "growth inhibition": "-16% (inactive)"},
      {"smiles": "Cc1cc(S(=O)(=O)Nc2nnc3cnc4ccccc4n23)c(S)cc1Cl", "growth inhibition": "1% (inactive)"},
      {"smiles": "O=C(Oc1ccc2c(c1)CN(Cc1ccccc1)CO2)c1ccccc1", "growth inhibition": "7% (inactive)"},
      {"smiles": "CN(C)[C@@H]1C(=O)C(C(N)=O)=C(O)[C@@]2(O)C(=O)C3=C(O)c4c(O)cccc4C[C@H]3C[C@@H]12", "growth inhibition": "36% (inactive)"},
      {"smiles": "Cc1nc2c(Br)cc(Br)cc2c(=O)n1-c1ccccc1NC1OCC(O)C(O)C1O", "note": "(stereo not drawn)", "growth inhibition": "12% (inactive)"},
      {"smiles": "Cc1cc(N(CCOS(C)(=O)=O)CCOS(C)(=O)=O)ccc1C=Nc1ccc(-c2nc(Cc3ccccc3)sc2C)cc1", "growth inhibition": "46% (inactive)"}
    ]}
  ]
}
